Experimental data: the supplement of paper PMC11417369
± gives the standard deviation of the averaged measurements. In all, about 25,000 sequences were measured (“ln(normalized median fluorescence intensity)”: median about 8.6, highest 2% from about 10 on). The entries come from a sample that favours the highest values as a whole.

Test system: PfAP2-EXP AP2 domain (GST-tagged)
Assay: gcPBM binding intensity (ln(normalized median fluorescence intensity)); higher = stronger DNA binding
Method in brief: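 For binding intensity, the highest Masliner-normalised natural-log median intensity across replicate spots of either probe orientation was taken. Protein bound to the array was stained with Alexa488 anti-GST antibody and scanned at 488 nm. The protein, GST-tagged P. falciparum DNA-binding domains from E. coli at about 25 μg on average, had been applied for 1 h to an Agilent 4 × 180k array of primer-extended double-stranded 36-bp intergenic genomic probes and negative controls.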

| Sequence | gcPBM binding intensity (ln) |
| --- | --- |
| TTTTTTTTTTTTTTATGTACGAAAGAAAAGCACATA [XGTACX_site8261] | 8.57 ± 0.27 |
| TATTATATATTAAATGCATGTAAAAATAATATTAAA [TGCATGCA_site643] | 9.24 ± 0.44 |
| ATTACAAATATAATATGTACTTAAATATAATTAAAA [XGTACX_site7038] | 8.17 ± 0.34 |
| CATAAACTTTTTAACACACACTTATATATATATATA [CACACA_site4747] | 10.3 ± 0.23 |
| GTACCTATTTCATACACACACACACGCAAACAAACA [CACACA_site6590] | 9.01 ± 0.34 |
| AAAAAAATATAAATACGTACATATATATATATATAT [XGTACX_site432] | 10.2 ± 0.46 |
| GTTTGATAACACCTACAAACTCTTTTTTTTTTTTTT [CACACA_negctrl_site1134] | 8.41 ± 0.53 |
| AAAAACTTAATATTCACACATATATATATATATATA [CACACA_site5240] | 10.2 ± 0.45 |
| ATCTATATAATATATACACACAAATATACAAAAAAA [CACACA_site1013] | 8.64 ± 0.56 |
| ATATATATATATAGTTGTACTTAATTTTATATGTTA [XGTACX_site5256] | 10.2 ± 0.15 |
| TATATAGTAATTTATTCACACAATTGGCACACCTCA [CACACA_site4679] | 8.71 ± 0.35 |
| TATTAAAATTAAAAAAAAAAAAAAAAGCAATAAAAA [XGTACX_negctrl_site426] | 8.33 ± 0.71 |
| AATAAATAAATATATTGTACATATATATATATATAT [XGTACX_site8627] | 10.2 ± 0.4 |
| TATATTTATACAATATGTACATATTATATATATATA [XGTACX_site3098] | 9.57 ± 0.26 |
| ATACACTAGAAAATTTTATAGTATTATTAATGTTAA [GTGCAC_negctrl_site101] | 8.19 ± 0.42 |
| ATTCTAAATAAATGTACACACAAAAATAAATGTATA [CACACA_site1732] | 8.61 ± 0.31 |
| TATATATATATATATACACACTATATAATTCAAACA [CACACA_site4712] | 10.1 ± 0.33 |
| AATAAAAAACATGAAAGTACTTTAAAAAAGGTAATA [XGTACX_site1897] | 8.9 ± 0.45 |
| AATACAAAAAAAGGTACACACATAATATATTTATTA [CACACA_site2628] | 8.7 ± 0.34 |
| CTCATCCTTACATACACACACATATATTTATTTATA [CACACA_site6202] | 8.99 ± 0.39 |
| TATAGCATAAATATGTGTACATATTTATATGATATT [XGTACX_site6333] | 8.37 ± 0.28 |
| TAAATACATAAATACACACACATATATTATATATAT [CACACA_site4310] | 8.62 ± 0.14 |
| TACAAAAAAAGATGATGTACAATGAAAAATAAGAAA [XGTACX_site5840] | 9.18 ± 0.37 |

| Sequence | gcPBM binding intensity (ln) |
| --- | --- |
| CGCAAAACAATGATACGTACATATATATATATATAT [XGTACX_site5883] | 10.3 ± 0.33 |
| GGATATAACAAACACACACACACATATATATATATT [CACACA_site4141] | 8.59 ± 0.19 |
| TATAAAATGTAATCTGAACACACATATTTTTTTAAT [CACACA_site8521] | 8.11 ± 0.37 |
| AGTAGTCTGGAGAAGAGTACACAGTATCTGGTAGCT [XGTACX_site2042] | 8.48 ± 0.47 |
| CATACATATATTATTGCACACATATAAAATACCCCC [CACACA_site9292] | 10.2 ± 0.33 |
| AAGAAAAAAAAAAAAACACACATATATTTATTTATA [CACACA_site7042] | 8.06 ± 0.47 |
| TAATATTATATTATATGTACATAACAAATTATATTT [XGTACX_site4296] | 8.6 ± 0.21 |
| GTTTATATTTAATTTTTTTGTTTTTTTGTGTAATTC [XGTACX_negctrl_site194] | 8.53 ± 0.47 |
| ATATTAGATTAATTTACACACAGAAAATGAGATTTT [CACACA_site541] | 8.21 ± 0.36 |
| TACTATTTAAAATATGAACACACATTATTTGTTTTA [CACACA_site8870] | 8.13 ± 0.3 |
| TTAACTCAAGAGTGTACACATATATATATATATATA [CACACA_site4334] | 10.2 ± 0.47 |
| TATATATATATATATGTGCACATTTTATTAAAATGT | 10.2 ± 0.34 |
| AAAATATTTCATATATGTACTTAAAAAAAAAAAAAA [XGTACX_site5399] | 8.27 ± 0.38 |
| AATGTAAAATATATGTGTACATATGTTTATATATAT [XGTACX_site2216] | 8.71 ± 0.23 |
| TCGAATATCTTATAGGTGCATCATAAATACATATGT | 8.69 ± 0.28 |
| AAAAAAAAAGATCACACACACATAAATATAAACAAA [CACACA_site5285] | 8.48 ± 0.26 |
| TTCAAAAGATATATCGTGCACATATATATGATGAAA | 9.35 ± 0.62 |
| TTTATGAAACAGTGCACACATAAAAATAAATACATA [CACACA_site5631] | 9.175 ± 0.035 |
| TATTGTTATGTCGTTATTAACTTTCTTTAATTAATT [CACACA_negctrl_site174] | 8.95 ± 0.29 |
| TATTTCATATGAAGAAGTACTATTAATAATTTCCTT [XGTACX_site6587] | 8.3 ± 0.28 |
| TATATATATACATATTGTACATGTGTATATTTTTTT [XGTACX_site361] | 8.93 ± 0.042 |
| GGAAAAGGTATCCGTTCACACATAAATGGATACCAT [CACACA_site5072] | 8.31 ± 0.4 |
| ATTTAAAAAATATATTGTACATATTTTATTATGTTT [XGTACX_site2984] | 8.29 ± 0.35 |

| Sequence | gcPBM binding intensity (ln) |
| --- | --- |
| AAAATAAAAATAAAAGCACACATAAATATATATATA [CACACA_site8409] | 9.64 ± 0.28 |
| AAAAAAAATATATTACAAAACTTAGGATCCTAATAT [CACACA_negctrl_site470] | 8.48 ± 0.39 |
| TAAGGATGAATCCTTTGTACATATATATATATATAT [XGTACX_site1242] | 10.2 ± 0.28 |
| ATATATTTCATTTTTGTACACACAACGTTGGAGGGT [CACACA_site8999] | 8.84 ± 0.39 |
| CTTTTCTATTTTTTCGTGCACTATAAATATTTTAAT | 9.6 ± 0.23 |
| TATATATAAATATTCAGTACATAGTGCTATTAAGTG [XGTACX_site1979] | 8.605 ± 0.064 |
| GATCTTTAAATTTATTGTACATAAATGTATATGTTA [XGTACX_site1107] | 8.59 ± 0.45 |
| TAAAATTTAAGTTATACACACTTAAGTAACATCATC [CACACA_site6395] | 8.72 ± 0.37 |
| TAAAAATCCACAAGCACACAAATGTACATATATATA [CACACA_site2462] | 8.71 ± 0.24 |
| ATATATATATATATATGTACACATATACGCTTTTTC [XGTACX_site3838] | 10.3 ± 0.28 |
| ATATATATATATATATGTACATATGTCAACTGTCTA [XGTACX_site8636] | 10.3 |
| ATTTTGTTATGAAACACACACATATAAATATAAATA [CACACA_site7679] | 8.51 ± 0.3 |
| TACAGATATTATTGCACACATATAAAATACCCCCAA [CACACA_site6014] | 9.53 ± 0.33 |
| TATATAAATATATATACACACAAAAAAAAAAAAAAA [CACACA_site1406] | 8.36 ± 0.52 |
| TATACTCATAAATACACACACATATATATATATATA [CACACA_site5822] | 10.2 ± 0.28 |
| AATATAAAAAGGCACACACACAAAAAAAAAAAAAAA [CACACA_site896] | 8.26 ± 0.49 |
| AATATATGGTTCCTTGATATTAAATTCAATTTAATG [CACACA_negctrl_site71] | 8.41 ± 0.52 |
| ATTTTTTTATAAAATTTTTATATAATTTATTATAAA [GTGCAC_negctrl_site96] | 8.16 ± 0.52 |
| ATGCAATAATAATATTGTACGCATATATTTTTTACT [XGTACX_site3384] | 8.41 ± 0.3 |
| TATTTAATTACATGAACACACATTAGATATTTTTAA [CACACA_site7405] | 8.14 ± 0.44 |
| TCATACGAAATATAAACACACATACAATAAATAAAT [CACACA_site5156] | 8.78 ± 0.44 |
| TACATTTTTATTTTTACACACATATATATATATATA [CACACA_site1021] | 10.1 ± 0.31 |
| AAAGCACCCAAGAATACACACAAATATTATAAAAAA [CACACA_site111] | 8.57 ± 0.58 |

| Sequence | gcPBM binding intensity (ln) |
| --- | --- |
| TATATATATAAATACACACACACAAAAAAAAAAAAA [CACACA_site4930] | 8.6 ± 0.34 |
| ATAAATATATTTAAATGTACATAATATATATATATA [XGTACX_site5137] | 9.96 ± 0.18 |
| TATTTATTGTGATACTTATATTATTTTATGATTAAA [CACACA_negctrl_site901] | 8.27 ± 0.37 |
| AAAAATGGTGTTAACACACACATATAAATAAATATA [CACACA_site6412] | 8.44 ± 0.35 |
| ATAAAAAAAGGACACACACACATATATATATATATA [CACACA_site5662] | 10.2 ± 0.42 |
| ATGTGTATATATTATTGTACATATATATATATATAT [XGTACX_site4627] | 10.3 ± 0.2 |
| AAAAAAAAAAAAAAGCGTACAAATAAAATATATTTA [XGTACX_site7195] | 8.52 ± 0.49 |
| CCTAAAGTGTAAAATTCACACACATATATATATATA [CACACA_site8385] | 10.2 ± 0.44 |
| TTTAATAATATTTAGGTGCTATATATTATATGTATA | 8.32 ± 0.21 |
| ATGTATGTATATACTTGTACATATTCATATTAGTAT [XGTACX_site1118] | 8.45 ± 0.35 |
| ATTATAACACCTCCCCCCCTTTTTTTATGAAGACCA [CACACA_negctrl_site1043] | 10.6 ± 0.18 |
| ACAAATACAAAAAAAGGTACACACATAATATATTTA [XGTACX_site5515] | 8.72 ± 0.51 |
| AACAGACAGAAACACACACACATATATATATATATA [CACACA_site3394] | 10 ± 0.41 |
| TTTTTTTAATTAGTTTGTACATATTGTTATAATATA [XGTACX_site6294] | 8.56 ± 0.4 |
| AATAAATGGAATGTCACACATATATATATATATATA [CACACA_site4869] | 10.2 ± 0.37 |
| TAAAGAAATAAATACATACACACATATATATATATA [CACACA_site3363] | 10.2 ± 0.5 |
| ATAATATCTTTATGTGTGCACATATATATATATATA | 10.1 ± 0.38 |
| ATTACAAAAAAAAAAAAAAAAAAAAAAAAAAAAAAA [CACACA_negctrl_site448] | 7.95 ± 0.33 |
| AAAAATAAAGGGTGTGCACACAAAAATATATATATA [CACACA_site1727] | 9.805 ± 0.078 |
| TATTTTATATTTCATTTGTTATTTTTCTTGGTTCTA [CACACA_negctrl_site33] | 8.63 ± 0.57 |
| GTATGTTTGTTATGCACACAAATGCATCTTATTTCC [CACACA_site2690] | 8.96 ± 0.28 |
